Outcome and max response data for 38 compounds are collected here from PubChem BioAssay (NCATS).

Inconclusive results are not listed. Values without a mark were called inactive. The source made the active and inactive calls. Calls come from the whole dose curve; as a rule, active = well fitted inhibition curve with a large enough effect; inconclusive = small, poorly fitted or top-dose-only effect; inactive = flat fitted curve, though single readings scatter. Where a SMILES comes first, the peptide text is derived from it. Bridges are numbered along the chain shown (N, C = ends). [ ]: non-standard residue; d: D form. hArg = N=C(N)NCCCC[C@H](N)C(=O)O; Mpa = O=C(O)CCS
% is set by controls: 0 for no effect and ±100 for the full control effect.

The first experiment deals with HaCat. As to the kind of experiment: Cytotoxic Profiling of Annotated Libraries Using Quantitative High-Throughput Screening (AID 1296008). Note: nearly all actives have a fitted effect of over 60% in size. Conditions: Five cell lines viability, CellTiter-Glo ATP luminescence, 48-72 h; stronger effect = lower value. The procedure, abridged:
(§1)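 Compounds were pin-transferred onto cells and incubated 48 or 72 hr at 37 degree Celsius, 95% humidity. CellTiter-Glo was added, plates sat 10 min at room temperature, then ATP-coupled luminescence was imaged as the viability read-out.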
For the compound `NC(=O)[C@@H]1CSSCCC(=O)N[C@@H](CCCCN=C(N)N)C(=O)NCC(=O)N[C@@H](CC(=O)O)C(=O)N[C@@H](Cc2c[nH]c3ccccc23)C(=O)N2CCC[C@H]2C(=O)N1` ([Mpa][hArg]GDWPC-NH2; disulfide 1-7), the result was inactive.
As for `Cc1ccc(C(C)C)c(O)c1`, the call was inactive.
Turning to `COc1ccc(-c2cc(=O)c3c(O)cc(O[C@@H]4O[C@H](CO[C@@H]5O[C@@H](C)[C@H](O)[C@@H](O)[C@H]5O)[C@@H](O)[C@H](O)[C@H]4O)cc3o2)cc1O`, the max response is -10.9%.
Regarding `CC[N+](C)(CC)CCOC(=O)C1c2ccccc2Oc2ccccc21`, the call was inactive.
`COc1ccccc1Oc1c(NS(=O)(=O)c2ccc(C(C)(C)C)cc2)nc(-c2ncccn2)nc1OCCO`: the result was inactive.
Still for that read-out and setting: as for `Cc1cc(C)c(NC(=O)CN(CC(=O)O)CC(=O)O)c(C)c1Br`, the entry is “inactive”; as for `Cc1ccc(S(=O)(=O)NC(=O)NC2CCCCCCC2)cc1`, “inactive”.
Consider `C/C=C1\[C@H]2C=C(C)C[C@]1(N)c1ccc(=O)[nH]c1C2`, for which the max response is 4.06%.
Turning to `C1CCN2C[C@@H]3C[C@@H](CN4CCCC[C@@H]34)[C@H]2C1`, the outcome was inactive.
As for `CCCNC(C)(C)COC(=O)c1ccccc1`, the compound was classed as inactive.
Still for that read-out and setting: as for `C[C@@H]1CCC[C@H](C)N1`, the entry is “inactive”; as for `Cn1cc(C(=O)[C@@H]2CCc3nc[nH]c3C2)c2ccccc21`, “inactive”; as for `CCOC(=O)[C@H](CCc1ccccc1)N[C@@H](C)C(=O)N1CCC[C@H]1C(=O)O`, “inactive”.
Consider `c1ccc2[nH]ccc2c1`, for which the outcome was inactive.
The same measure, in the same setting: the entry for `NS(=O)(=O)c1ccc(C(=O)O)cc1` is “inactive”; for `O=C(Cn1ccnc1[N+](=O)[O-])NCc1ccccc1` it is “inactive”; for `O=c1[nH]cnc2nc[nH]c12` it is “inactive”.
For `O[C@@H]1CO[C@H]2[C@@H]1OC[C@@H]2O`, the outcome was inactive.
Same read-out and setting: as for `Cc1cc(OI)c(C(C)C)cc1-c1cc(C(C)C)c(OI)cc1C`, the entry is “inactive”; as for `CC(=O)N[C@H]1[C@H]([C@H](O)[C@H](O)CO)OC(C(=O)O)=C[C@@H]1N=C(N)N`, “inactive”.
Take `CC1(C)S[C@@H]2[C@H](NC(=O)C(C(=O)O)c3ccccc3)C(=O)N2[C@H]1C(=O)O` (stereo partly specified): the max response is -0.997%.
`CC(=O)NS(=O)(=O)c1ccc(N)cc1`: the compound was classed as inactive.
Still for that read-out and setting: the entry for `C=CCNC(N)=S` is “inactive”.
Regarding `CC(=O)[C@@]1(O)CC[C@H]2[C@@H]3C[C@H](C)C4=CC(=O)C=C[C@]4(C)[C@@]3(F)[C@@H](O)C[C@@]21C`, the max response was 4.35%.
Still for that read-out and setting: as for `OCCN1C[C@H](O)[C@@H](O)[C@H](O)[C@H]1CO`, the figure is -0.066%.
Turning to `NC(N)=NCCN1CCCCCCC1`, the call was inactive.
Still for that read-out and setting: the entry for `O=C1c2cccc(O)c2C(=O)c2c(O)cccc21` is “inactive”.
As to `NNC(=O)CP(=O)(c1ccccc1)c1ccccc1`, the compound was classed as inactive.
For `C[C@@H](c1ncncc1F)C(O)(Cn1cncn1)c1ccc(F)cc1F` (stereo partly specified), the result was inactive.
`Nc1ccncc1N`: the outcome was inactive.
With `Cc1ccc(S(=O)(=O)NC(=O)NC2CCCCC2)cc1`, the outcome was inactive.
Still for that read-out and setting: as for `Cc1cc(-n2nc3ccc(Cl)cc3n2)c(O)c(C(C)(C)C)c1`, the entry is “inactive”; as for `CN/C(=C\[N+](=O)[O-])NCCSCc1csc(CN(C)C)n1`, “inactive”; as for `CCN1CC(CCN2CCOCC2)C(c2ccccc2)(c2ccccc2)C1=O` (stereo unspecified), “inactive”.
On the same count and under the same terms, the entry for `O=C(/C=C/c1ccc(O)c(O)c1)O[C@@H]1C[C@@](OC(=O)/C=C/c2ccc(O)c(O)c2)(C(=O)O)C[C@@H](O)[C@@H]1O` is “inactive”.
As for `CCOC(=O)c1cccnc1`, the compound was called inactive.
Take `CC[C@H](C)[C@H](N)C(=O)O`: the call was inactive.
On the same count and under the same terms, the entry for `O=C1c2ccccc2C(=O)C1c1ccc(Br)cc1` is “inactive”.

Another experiment concerns KB-3-1. The description is as above. Conditions: Five cell lines viability, CellTiter-Glo ATP luminescence, 48-72 h, stronger effect = lower value. The gist of the method:
as §1
On to `NC(=O)[C@@H]1CSSCCC(=O)N[C@@H](CCCCN=C(N)N)C(=O)NCC(=O)N[C@@H](CC(=O)O)C(=O)N[C@@H](Cc2c[nH]c3ccccc23)C(=O)N2CCC[C@H]2C(=O)N1` ([Mpa][hArg]GDWPC-NH2; disulfide 1-7), for which the max response was 3.01%.
Take `Cc1ccc(C(C)C)c(O)c1`: the max response was 18.3%.
The same measure, in the same setting: as for `COc1ccc(-c2cc(=O)c3c(O)cc(O[C@@H]4O[C@H](CO[C@@H]5O[C@@H](C)[C@H](O)[C@@H](O)[C@H]5O)[C@@H](O)[C@H](O)[C@H]4O)cc3o2)cc1O`, the figure is -15.8%; as for `CC[N+](C)(CC)CCOC(=O)C1c2ccccc2Oc2ccccc21`, 56.3%; as for `COc1ccccc1Oc1c(NS(=O)(=O)c2ccc(C(C)(C)C)cc2)nc(-c2ncccn2)nc1OCCO`, -7.61%.
On the same count and under the same terms, as for `Cc1cc(C)c(NC(=O)CN(CC(=O)O)CC(=O)O)c(C)c1Br`, the figure is 14.1%.
Still for that read-out and setting: as for `Cc1ccc(S(=O)(=O)NC(=O)NC2CCCCCCC2)cc1`, the figure is 0.148%; as for `C/C=C1\[C@H]2C=C(C)C[C@]1(N)c1ccc(=O)[nH]c1C2`, -3.64%; as for `C1CCN2C[C@@H]3C[C@@H](CN4CCCC[C@@H]34)[C@H]2C1`, 4.47%.
As for `CCCNC(C)(C)COC(=O)c1ccccc1`, the max response is 0.448%.
Regarding `C[C@@H]1CCC[C@H](C)N1`, the max response was -5.17%.
Same read-out and setting: the figure for `Cn1cc(C(=O)[C@@H]2CCc3nc[nH]c3C2)c2ccccc21` is -12.7%; for `CCOC(=O)[C@H](CCc1ccccc1)N[C@@H](C)C(=O)N1CCC[C@H]1C(=O)O` it is 7.19%; for `c1ccc2[nH]ccc2c1` it is -2.84%.
Regarding `NS(=O)(=O)c1ccc(C(=O)O)cc1`, the max response is 9.5%.
As to `O=C(Cn1ccnc1[N+](=O)[O-])NCc1ccccc1`, the max response was 0.421%.
As for `O=c1[nH]cnc2nc[nH]c12`, the max response was -17.5%.
Still for that read-out and setting: as for `O[C@@H]1CO[C@H]2[C@@H]1OC[C@@H]2O`, the figure is 6.79%; as for `Cc1cc(OI)c(C(C)C)cc1-c1cc(C(C)C)c(OI)cc1C`, 12.2%; as for `CC(=O)N[C@H]1[C@H]([C@H](O)[C@H](O)CO)OC(C(=O)O)=C[C@@H]1N=C(N)N`, 6.48%.
Regarding `CC1(C)S[C@@H]2[C@H](NC(=O)C(C(=O)O)c3ccccc3)C(=O)N2[C@H]1C(=O)O` (stereo partly specified), the max response was 3.76%.
The same measure, in the same setting: as for `CC(=O)NS(=O)(=O)c1ccc(N)cc1`, the figure is 3.12%.
Turning to `C=CCNC(N)=S`, the max response is -9.92%.
With `CC(=O)[C@@]1(O)CC[C@H]2[C@@H]3C[C@H](C)C4=CC(=O)C=C[C@]4(C)[C@@]3(F)[C@@H](O)C[C@@]21C`, the max response was 9.43%.
For the compound `OCCN1C[C@H](O)[C@@H](O)[C@H](O)[C@H]1CO`, the max response is 4.48%.
For `NC(N)=NCCN1CCCCCCC1`, the max response was 18.1%.
Take `O=C1c2cccc(O)c2C(=O)c2c(O)cccc21`: the max response was 2.38%.
Same read-out and setting: as for `NNC(=O)CP(=O)(c1ccccc1)c1ccccc1`, the figure is -1.94%; as for `C[C@@H](c1ncncc1F)C(O)(Cn1cncn1)c1ccc(F)cc1F` (stereo partly specified), -2.08%.
Turning to `Nc1ccncc1N`, the max response was 10.8%.
Same read-out and setting: the figure for `Cc1ccc(S(=O)(=O)NC(=O)NC2CCCCC2)cc1` is 3.8%; for `Cc1cc(-n2nc3ccc(Cl)cc3n2)c(O)c(C(C)(C)C)c1` it is 6.34%.
Still for that read-out and setting: as for `CN/C(=C\[N+](=O)[O-])NCCSCc1csc(CN(C)C)n1`, the figure is 8.03%.
The same measure, in the same setting: the figure for `CCN1CC(CCN2CCOCC2)C(c2ccccc2)(c2ccccc2)C1=O` (stereo unspecified) is -4.5%; for `O=C(/C=C/c1ccc(O)c(O)c1)O[C@@H]1C[C@@](OC(=O)/C=C/c2ccc(O)c(O)c2)(C(=O)O)C[C@@H](O)[C@@H]1O` it is -0.0821%; for `CCOC(=O)c1cccnc1` it is 2.38%.
Regarding `CC[C@H](C)[C@H](N)C(=O)O`, the max response was -15.9%.
As to `O=C1c2ccccc2C(=O)C1c1ccc(Br)cc1`, the max response is -16.6%.
